In PubChem BioAssay AID1159580 (chemical genetic matrix, 2015):
Values joined by “and” are separate entries in the source; they are usually repeats but may differ in a detail not shown here. Identical values can stand only once. Among all 5,500 compounds or so, about 2,000 (36%) were called active. About 18% were inconclusive and are not listed. Rule as the data show it: active = normalized growth mostly below about 0.91 (no sharp cut-off); inconclusive = no clear call, values can overlap the other calls; inactive = mostly above about 0.92. Some of the results follow.

Assay: chemical genetic growth profiling, strain panel (AID 1159580);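 also: tested at 20 µM; growth read once vehicle control cultures reached saturation at 30 °C; 1 = growth at the plate median or of vehicle wells; lower values mean less growth of the strain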
Settings: S. cerevisiae deletion strains, growth OD

Measured: normalized growth

Cc1ccc(C(C)C)cc2c(C)ccc1-2
inactive: locus YAL013W, strain DEP1, active compounds read low 1 | locus YAL021C, strain ccr4, active compounds read low 1 | locus YAL026C, strain drs2, active compounds read low 1.02 | locus YAL030W, strain snc1, active compounds read low 1 | locus YBL061C, strain skt5, active compounds read low 1 | locus YBR009C, strain hhf1, active compounds read low 0.999 | locus YBR021W, strain FUR4, active compounds read low 1.01 | locus YBR023C, strain chs3, active compounds read low 1 | locus YBR171W, strain sec66, active compounds read low 1.02 | locus YBR229C, strain ROT2, active compounds read low 1 | locus YBR231C, strain swc5, active compounds read low 1 | locus YBR279W, strain paf1, active compounds read low 1.01 | locus YCL011C, strain gbp2, active compounds read low 1.01 | locus YCL016C, strain dcc1, active compounds read low 0.985 | locus YCL029C, strain bik1, active compounds read low 1.03 | locus YCL061C, strain MRC1, active compounds read low 1.01 | locus YCL069W, strain vba3, active compounds read low 0.996 | locus YCR088W, strain abp1, active compounds read low 1.01 | locus YDL005C, strain med2, active compounds read low 1.01 | locus YDL035C, strain GPR1, active compounds read low 1 | locus YDL040C, strain nat1, active compounds read low 0.99 | locus YDL074C, strain BRE1, active compounds read low 0.944 | locus YDL101C, strain DUN1, active compounds read low 0.991 | locus YDL134C, strain PPH21, active compounds read low 0.984 | locus YDL185W, strain tfp1, active compounds read low 1.02 | locus YDL192W, strain arf1, active compounds read low 1.02 | locus YDR001C, strain nth1, active compounds read low 1 | locus YDR069C, strain doa4, active compounds read low 1 | locus YDR101C, strain arx1, active compounds read low 1.02 | locus YDR137W, strain rgp1, active compounds read low 0.978 | locus YDR159W, strain sac3, active compounds read low 1.05 | locus YDR162C, strain NBP2, active compounds read low 1 | locus YDR195W, strain ref2 0.975 | locus YDR297W, strain sur2, active compounds read low 1 | locus YDR318W, strain mcm21, active compounds read low 1.01 | locus YDR334W, strain swr1, active compounds read low 1 | locus YDR335W, strain msn5, active compounds read low 0.997 | locus YDR388W, active compounds read low 1.03 | locus YDR392W, strain spt3, active compounds read low 0.906 | locus YDR502C, strain sam2, active compounds read low 1 | locus YEL003W, strain gim4, active compounds read low 0.998 | locus YEL037C, strain rad23, active compounds read low 1 | locus YEL061C, strain CIN8 (second series), active compounds read low 1 | locus YEL061C, strain CIN8, active compounds read low 0.998 | locus YER015W, strain faa2, active compounds read low 1 | locus YER016W, strain bim1, active compounds read low 1 | locus YER110C, active compounds read low 1.04 | locus YER111C, strain swi4, active compounds read low 1.01 | locus YER155C, strain BEM2 (second series), active compounds read low 0.998 | locus YER155C, strain BEM2, active compounds read low 1.01 | locus YER167W, strain BCK2, active compounds read low 0.988 | locus YFR010W, strain ubp6, active compounds read low 1.01 | locus YGL078C, strain dbp3, active compounds read low 1.02 | locus YGL086W, strain mad1, active compounds read low 0.994 | locus YGL167C, strain pmr1, active compounds read low 1.01 | locus YGL173C, strain kem1, active compounds read low 1.01 | locus YGL227W, strain vid30, active compounds read low 1.01 | locus YGL240W, strain doc1, active compounds read low 1.01 | locus YGL248W, strain PDE1, active compounds read low 1 | locus YGL253W, strain hxk2, active compounds read low 1.03 | locus YGR078C, strain PAC10, active compounds read low 0.948 | locus YGR135W, strain pre9, active compounds read low 1.03 | locus YGR252W, strain gcn5, active compounds read low 1.02 | locus YHR013C, strain ard1, active compounds read low 1.02 | locus YHR027C, strain rpn1, active compounds read low 1 | locus YHR030C, strain SLT2, active compounds read low 1 and 0.968 | locus YHR079C, strain IRE1 (second series), active compounds read low 1.02 | locus YHR079C, strain IRE1, active compounds read low 0.977 | locus YHR094C, strain hxt1, active compounds read low 1.02 | locus YHR129C, strain ARP1, active compounds read low 1 | locus YHR142W, strain chs7, active compounds read low 1.02 | locus YHR200W, strain rpn10, active compounds read low 1.02 | locus YIL066C, strain RNR3, active compounds read low 0.986 | locus YIL073C, strain SPO22, active compounds read low 1.09 | locus YIL125W, strain kgd1, active compounds read low 1.01 | locus YIR030C, strain dcg1, active compounds read low 1.02 | locus YJL092W, strain hpr5, active compounds read low 1 | locus YJL095W, strain BCK1 (second series), active compounds read low 1 | locus YJL095W, strain BCK1, active compounds read low 0.972 and 1.03 | locus YJL115W, strain asf1, active compounds read low 0.992 | locus YJL129C, strain trk1, active compounds read low 1.01 | locus YJL134W, strain LCB3, active compounds read low 1 | locus YJL154C, strain vps35, active compounds read low 0.999 | locus YJL164C, strain tpk1, active compounds read low 0.991 | locus YJL166W, strain qcr8, active compounds read low 0.994 | locus YJL168C, strain set2, active compounds read low 1.02 | locus YJL187C, strain SWE1 (second series), active compounds read low 0.995 | locus YJL187C, strain SWE1, active compounds read low 1.01
